# In PubChem BioAssay (NCATS):
# Records with an inconclusive call do not appear. Activity calls are given as the source filed them. Unless noted, calls come from the whole dose curve; as a rule, active = well fitted curve in the direction sought with a large enough effect; inconclusive = small, poorly fitted or top-dose-only effect, or another doubt; inactive = no such curve, though single readings can be large; an effect the other way counts as inactive or inconclusive.
# Legend:
# [1] = P-glycoprotein substrates identified in KB-8-5-11 adenocarcinoma cell line, qHTS therapeutic library screen (AID 1346987); note: nearly all actives have a fitted effect of over 65% in size; note: potency is the fitted concentration of half-maximal effect
# How it was run: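 P-gp-mediated resistance screen: KB-8-5-11 cells treated 72 h with compounds in dose-response. CellTiter-Glo viability.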
# [2] = Primary qHTS for inhibitors of nuclear receptor binding SET domain protein 2 (NSD2) in an isogenic RCH-ACV NSD2 p.E1099K mutant (9B) (AID 1645876); note: nearly all actives have a fitted effect of over 70% in size; note: potency is the fitted concentration of half-maximal effect
# [3] = molecular target: Glutathione peroxidase 1 (Homo sapiens) (UniProt P07203); assay: Primary qHTS Assay for Inhibitors of Recombinant Selenoprotein Glutathione Peroxidase 1 (GPX1) (AID 1845191); note: nearly all actives have a fitted effect of over 65% in size
# How it was run: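 Recombinant GPX1 (10 nM final) was preincubated with compound for 30 min at room temperature, then reacted with 1 mM GSH, 0.5 mM CHP, 0.5 mM NADPH and 100 nM glutathione reductase; NADPH fluorescence (340/450 nm) was read at 0 and 15 min.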
# [4] = qHTS to identify inhibitors of the type 1 interferon - major histocompatibility complex class I in skeletal muscle: primary screen against the NCATS Mechanism Interrogation Plate v5.0 (MIPE) Libary (AID 1347411);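 note: plate controls were vehicle for no effect and reference inhibitor for full effect; nearly all actives have a fitted effect of over 65% in size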
# How it was run: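 Cells were genome-edited human myoblasts carrying a HiBit tag on endogenous HLA-B. They were treated with IFN-beta (4.0 ng/ml) and titrated compounds (top 46 uM) for 24 hrs before lytic HiBiT detection.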
# [5] = qHTS drug screen for cell cycle checkpoint inhibitors in PARPi-resistant BRCA-mutant ovarian cancer cell lines. (AID 1963452; calls by dose curve); details: PEO1/OlaR viability, CellTiter-Glo luminescence, 96 h, stronger effect = lower value
# How it was run: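 PEO1, PEO4 and PEO1/OlaR ovarian cancer cells, 600 per well, exposed 96 h at 37C to a dilution series. Viability read by CellTiter-Glo luminescence, normalized to DMSO and empty wells; activity summarized as Z-AUC.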
# [6] = Primary qHTS for inhibitors of nuclear receptor binding SET domain protein 2 (NSD2) in an RCH-ACV wild type WT cells (2C) (AID 1645877); note: potency is the fitted concentration of half-maximal effect; nearly all actives have a fitted effect of over 70% in size
# [7] = qHTS assay to identify inhibitors of the type 1 interferon - major histocompatibility complex class I in skeletal muscle: Counter screen cell viability and HiBit confirmation (AID 1347412); details: iHSKM muscle cells + IFN-b, HiBiT or CellTiter-Glo, 24 h, at 45.9 µM (top of the series); note: % is set by controls: 0 for no effect and ±100 for the full control effect; nearly all actives have a fitted effect of over 60% in size
# How it was run: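 Duplicate plates, pinned identically: one read for HiBiT-tagged endogenous HLA-B luminescence, the other for ATP-content viability via CellTiter Glo. Cells were genome-engineered human myoblasts given 4 ng/ml IFN-b; compounds 12-pt, 1:3 from 46 uM final; 24 hr exposure.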
# [8] = measured here: PEO1 parental Z-AUC
# Sequence of Glutathione peroxidase 1 (Homo sapiens) (P07203 whole entry, looked up): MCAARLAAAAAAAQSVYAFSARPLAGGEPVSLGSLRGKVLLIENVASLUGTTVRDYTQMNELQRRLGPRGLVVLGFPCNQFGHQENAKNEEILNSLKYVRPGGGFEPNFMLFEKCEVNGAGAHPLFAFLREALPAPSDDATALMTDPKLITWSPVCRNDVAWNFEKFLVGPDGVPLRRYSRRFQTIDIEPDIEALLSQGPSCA
smiles,measurement,setting,value
O=c1cc(-c2ccc(O)cc2)oc2cc(OC3OC(CO)C(O)C(O)C3O)c(C3OC(CO)C(O)C(O)C3O)c(O)c12 (centres undefined),Potency,[1],inactive
same,Potency,[2],inactive
same,Potency,[3],inactive
Cc1ccc2cc(-c3c(C)ccc(C(=O)c4c(-c5ccccc5)n(C)n(-c5ccccc5)c4=O)c3N)ccc2n1,Potency,[1],16.4 µM (active)
same,Potency,[4],inactive
same,Potency,[3],inactive
same,Z-AUC,[5],-0.557 (inactive)
same,Z-AUC,[5]; [8],-0.233
same,Z-AUC,[5]; measured here: PEO4 Z-AUC,-0.0214
COc1cc(/C=C\c2ccc(O)cc2)cc(OC)c1,Potency,[1],inactive
same,Potency,[2],6.51 µM (active)
same,Potency,[3],inactive
Cn1c(CNc2cccc(C(=O)NCc3ccccc3C(F)(F)F)c2)nnc1-c1ccncc1,Potency,[1],inactive
same,Potency,[6],10.3 µM (active)
same,Potency,[3],inactive
Nc1ncnc(Nc2ccc(OCc3ccccc3)c(Cl)c2)c1/C=N/OCCN1CCOCC1,Potency,[1],16.4 µM (active)
same,Potency,[2],16.6 µM (active)
same,Potency,[6],8.33 µM (active)
same,Potency,[3],inactive
same,Z-AUC,[5],-0.0964 (inactive)
same,Z-AUC,[5]; [8],0.0883
same,Z-AUC,[5]; measured here: PEO4 Z-AUC,-0.311
same,"activity change, negative = inhibition",[7]; HiBiT,-8.78% (inactive)
same,"activity change, negative = inhibition",[7]; Viability,12.2% (inactive)
